Tb PYK inh – blocks Trypanosoma brucei pyruvate kinase; Q57TT1; TbPYK enzyme, Kinase-Glo Plus ATP luminescence, 45 min; Potency, µM (highest dose often 76.8 µM), for inactives: top-dose activity, negative = inhibition, hits mostly inhibitors; hit rate 0.12% among 410,000; further: potency means the concentration at half of the fitted maximal effect; on the % scale 0 is the no-effect control and ±100 the full control effect; nearly all actives have a fitted effect of over 50% in size
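T. brucei PYK with substrate was exposed to pin-transferred compounds across a concentration series, then started with 130 uM ADP (final). After 45 min at room temperature, Kinase-Glo Plus luminescence was read, normalized and curve-fitted.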
Shiga toxin inh – Shiga toxin inhibition | AID 2315 | Vero cells, Shiga toxin protein synthesis inhibition reporter | hit rate 9.2% among 290,000 | inhibition, % at 38.7 µM; in the data active means inhibition mostly above about 28%, no sharp cut-off; inactive means mostly below about 43%; further: 0% is about no effect
LmPK inh – blocks Leishmania mexicana pyruvate kinase activity | purified LmPK, Kinase-Glo ATP luminescence, 1 h | Potency, µM (series often up to 57.5 µM), without a hit: at the top dose activity change, negative = inhibition, usual class: inhibitors | hit rate 0.37% among 290,000 | AID 1721; further: potency means the concentration at half of the fitted maximal effect; on the % scale 0 is the no-effect control and ±100 the full control effect
Target sequence (Q27686 whole entry, looked up): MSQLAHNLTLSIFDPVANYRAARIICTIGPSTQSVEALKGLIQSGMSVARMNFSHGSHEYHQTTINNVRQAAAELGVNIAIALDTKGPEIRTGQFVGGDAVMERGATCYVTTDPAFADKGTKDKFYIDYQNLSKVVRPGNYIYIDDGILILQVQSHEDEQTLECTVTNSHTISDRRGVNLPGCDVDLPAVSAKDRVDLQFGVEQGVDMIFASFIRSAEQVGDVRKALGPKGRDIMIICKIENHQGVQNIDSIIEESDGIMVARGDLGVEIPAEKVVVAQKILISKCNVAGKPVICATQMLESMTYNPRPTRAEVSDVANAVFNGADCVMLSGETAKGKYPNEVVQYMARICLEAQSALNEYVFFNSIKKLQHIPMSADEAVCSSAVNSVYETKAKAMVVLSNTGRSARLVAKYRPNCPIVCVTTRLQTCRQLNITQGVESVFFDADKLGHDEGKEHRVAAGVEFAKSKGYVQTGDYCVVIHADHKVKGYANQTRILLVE
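Kinase-Glo luminescence read after 1 h RT reaction of 0.1 nM LmPK with 0.5 mM PEP and 0.1 mM ADP. Activity scaled between uninhibited and enzyme-free controls.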
Giardia FBPA inh – inhibitors of Giardia lamblia fructose-1,6-bisphosphate aldolase; purified Giardia FBPA; Potency, µM (doses to about 59.6 µM), for the others: at the top dose activity, negative = inhibition, most hits filed as inhibitors; hit rate 0.71% among 290,000; further: potency means the concentration at half of the fitted maximal effect; on the % scale 0 is the no-effect control and ±100 the full control effect; nearly all actives have a fitted effect of over 55% in size
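40 nM FBPA preincubated 10 min at RT with compound (up to 57.5 uM final), then substrate plus GAPDH/TPI/NAD/arsenate coupling and diaphorase/resazurin added. Fluorescence read after 20 min at RT, 525/598 nm.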
RE007 growth inh – less growth of the S. pombe RE007 Vpr strain. S. pombe RE007 Vpr strain, BacTiter-Glo ATP luminescence, 24 h. Potency, µM (titrated, usually from 92.2 µM), inactives show top-dose activity change, negative = less growth, hits mostly inhibitors. hit rate 0.21% among 360,000; active means well fitted falling curve with a large enough effect; further: potency means the concentration at half of the fitted maximal effect; on the % scale 0 is the no-effect control and ±100 the full control effect; nearly all actives have a fitted effect of over 50% in size
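Fission yeast strain RE007, carrying one chromosomally integrated HIV-1 vpr copy, was seeded at OD 0.01 in PMG+AL medium with 23 nL pinned compound. After 24 h at 30 °C and 99% humidity, viability was read by BacTiter-Glo luminescence.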
CHX counter – counter-screen for Shiga toxin inhibitors: cycloheximide protein synthesis inhibition; cell reporter, cycloheximide protein synthesis inhibition counterscreen; max response, %; hit rate 12% among 300,000; in the data active means max response mostly above about 13%, no sharp cut-off; inactive means mostly below about 14%; further: read at 38.3 µM for the half of the compounds with a filed dose; 0% is about no effect
* hit, by the source's call; ? = inconclusive; nt = no result shown; + = active, no number; [ ] = dose if it differs, or a comment. Only a selection was taken, and hits are over-represented in it overall. Unless noted, the call rests on the fitted dose curve; in most records, active means well fitted curve in the direction sought with a large enough effect; inconclusive means small, poorly fitted or top-dose-only effect, or another doubt; inactive means no such curve, though single readings can be large; an effect the other way counts as inactive or inconclusive.

SMILES	Tb PYK inh	Shiga toxin inh	LmPK inh	Giardia FBPA inh	RE007 growth inh	CHX counter
O=[N+]([O-])c1ccccc1NCCOc1ccccc1	0%	72*	-10%	0%	?	73*
CCc1cc2c(=O)n3c(nc2s1)-c1[nH]c2ccc(OC)cc2c1CC3	-10%	21	1%	1%	-11%	15*
CC(C)N1C/C(=C/c2ccsc2)C(=O)/C(=C/c2ccsc2)C1	-10%	-7	4%	-30%	-16%	15*
O=[N+]([O-])C(/C=C(/Cl)[N+](=O)[O-])=C(N1CCCCC1)N1CCCCC1	-3%	17	-3%	-14%	1%	3
COc1ccc(/C(C)=N\NC(=O)c2ccc3c(c2)OCO3)cc1OC	nt	49	0%	4%	nt	39*
Cc1oc2c(c1C(=O)Nc1ccc(Cl)cc1F)C1=NCCN1C=N2	-5%	nt	nt	nt	nt	nt
O=C(N/N=C/C(Br)=C/c1ccccc1)c1ccccc1F	-1%	86*	-5%	10%	?	34*
O=C(N/N=C/c1ccc(N2CCOCC2)cc1)c1cccs1	-9%	79*	?	-1%	-19%	39*
COc1ccc(N=c2oc3c(OC)cccc3cc2C(=O)NCc2ccco2)cc1OC	4%	28	-1%	-11%	-6%	11
Cc1ccc(CSCc2ccc(C(=O)NCCCN3CCOCC3)o2)cc1	1%	9	-2%	4%	1%	16*
Cc1ccc(NC(=O)c2noc3c2CCCCC3)cc1C	5%	107*	-2%	5%	-21%	43*
Cc1ccc(C(=O)NCCCN2CCOCC2)c(Cl)c1	0%	nt	7%	4%	10%	17*
Cn1c(C(=O)NCCc2ccccc2)cc2sc(Cl)cc21	4%	nt	nt	nt	nt	nt
CC1CCN(S(=O)(=O)c2ccc3c(ccn3CCC(=O)NCc3ccccc3F)c2)CC1	-1%	nt	nt	nt	nt	nt
CCCS(=O)(=O)c1nc(S(=O)(=O)c2ccc(C)cc2)c(NCCCOC(C)C)s1	9%	nt	nt	nt	nt	nt
Cc1cccc(-c2cc3nc4c(c(N5CCCC(O)C5)n3n2)CCC4)c1 (centres undefined)	-9%	-5	-2%	5%	7%	-2
CCC(=O)Nc1cccc(NC(=O)c2ccc3c(c2)OCO3)c1	-3%	61*	-19%	-8%	-5%	19*
COc1ccc(C(=O)COC(=O)c2ccc(OC)c(OC)c2)cc1OC	2%	-5	-10%	2%	6%	-2
CCC(C)/C=C(C)/C=C/C1=CC2=C(Cl)C(=O)C(C)(OC(C)=O)C(=O)C2=CO1 (centres undefined)	1%	24	-29%	-5%	-13%	11*
COC(=O)c1sc(-c2cccs2)cc1N	-5%	47*	-5%	1%	1%	40*
CC(=O)N1CCC(N(Cc2ccco2)C(=O)Nc2ccc(C)c(Cl)c2)CC1	-6%	nt	nt	nt	nt	nt
CC1(C)CC(=O)c2sc(NS(C)(=O)=O)nc2C1	-6%	-3	-2%	-15%	2%	-4
C(=C\c1ccc(/C=C/c2ccccc2)nn1)/c1ccccc1	nt	-2	4%	0%	nt	2
CC(C)=CC(=O)Nc1nc2ccc([N+](=O)[O-])cc2s1	-7%	55*	-1%	-14%	0%	44*
Cc1oc(-c2nc3ccccc3n2C)cc1C(=O)c1ccccc1	32µM*	+	13µM*	-27%	?	27*
SMILES	Tb PYK inh	Shiga toxin inh	LmPK inh	Giardia FBPA inh	RE007 growth inh	CHX counter
CCCCOc1ccc(C(=O)Nc2ccc3c(c2)CCCN3S(=O)(=O)c2ccc(C)cc2)cc1	0%	nt	nt	nt	nt	nt
O=C(O)c1ccc(C(=O)Nc2ccc(F)cc2)cc1	-1%	nt	nt	nt	-1%	nt
Cc1ccc(C(=O)N/C(=C/c2ccccc2)C(=O)NCC2CCCO2)cc1 (centres undefined)	-17%	-17	0%	2%	-4%	7
Cc1cccc(-c2nc3cc([N+](=O)[O-])ccc3o2)c1	-4%	92*	-29%	8%	-18%	36*
COc1ccc(C(=O)N2CCCc3ccccc32)cc1	-1%	9	1%	6%	-15%	6
O=C(Cn1nnc(-c2ccc(OCc3ccccc3F)cc2)n1)N1CCOCC1	-4%	+	4%	-3%	-2%	21*
